Experimental findings from PubChem BioAssay (NCATS) are described below.

In test [1] the target is ATP-dependent 6-phosphofructokinase (Trypanosoma brucei brucei) (UniProt O15648). As to the kind of experiment: qHTS Assay to Find Inhibitors of T. brucei phosphofructokinase: hit validation (AID 492961).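 Also: luminescence reports ADP formed as PFK phosphorylates fructose-6-phosphate with ATP.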 The settings on record: T. brucei PFK, ADP-Glo luminescence; series mostly up to 51.4 µM. Put shortly: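 Compounds titrated; %activity normalized to 0x and 1x enzyme controls, curve-fitted. Readout: ADP-Glo luminescence after 45 min room-temperature reaction of 1.25 nM PFK, 0.1 mM ATP, 0.5 mM F6P, pH 8.0.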
Sequence of ATP-dependent 6-phosphofructokinase (Trypanosoma brucei brucei) (O15648 whole entry, looked up): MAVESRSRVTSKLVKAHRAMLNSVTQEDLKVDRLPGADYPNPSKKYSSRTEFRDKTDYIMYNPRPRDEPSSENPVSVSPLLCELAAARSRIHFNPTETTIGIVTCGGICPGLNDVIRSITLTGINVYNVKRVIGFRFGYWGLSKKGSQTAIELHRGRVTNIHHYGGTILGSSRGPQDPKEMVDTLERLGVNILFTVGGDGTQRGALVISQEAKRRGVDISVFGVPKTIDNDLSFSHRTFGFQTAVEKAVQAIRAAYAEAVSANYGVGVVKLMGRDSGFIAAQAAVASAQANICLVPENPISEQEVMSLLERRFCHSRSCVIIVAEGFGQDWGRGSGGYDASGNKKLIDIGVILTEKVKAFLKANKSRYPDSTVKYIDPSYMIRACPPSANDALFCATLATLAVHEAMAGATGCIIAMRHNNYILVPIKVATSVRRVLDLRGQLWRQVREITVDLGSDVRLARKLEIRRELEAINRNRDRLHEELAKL

Test [2] concerns the target DNA polymerase III PolC-type (Bacillus subtilis (strain 168)) (UniProt P13267). As to the kind of experiment: qHTS Validation Assay for the Inhibitors of DNA Replication in Gram-Positive Bacteria (AID 485295).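 Also: reconstituted holoenzyme with PolC plus beta clamp SSB and primase; PicoGreen fluorescence of double-stranded DNA made on primed circular M13 template.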 The settings on record: Gram-positive bacterial DNA replication assay; series mostly up to 57.1 µM. Put shortly: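 First, compound is mixed with the reconstituted replication complex and held at room temperature. Next, circular single-stranded M13Gori with nucleotides starts synthesis. Finally, PicoGreen in EDTA halts the reaction and stains double-stranded product for fluorescence reading.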
For orientation: In qHTS, concentration-response curves come from the screen itself.

In test [3] the target is Tumor susceptibility gene 101 protein (Homo sapiens) (UniProt Q99816). As to the kind of experiment: qHTS Validation Assay for Iinhibitors of HIV-1 Budding by Blocking the Interaction of PTAP/TSG101 (AID 485342; calls by dose curve). The settings on record: TSG101-PTAP binding, fluorescence polarization, 4-point titration; series mostly up to 115 µM. Put shortly:
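Binding of a FITC-tagged PTAP-motif peptide (50 nM) to the Tsg101 binding domain (10 uM) is monitored by fluorescence polarization. Compounds are pin-delivered before peptide addition, and incubation runs 20 min at room temperature.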

Test [4] concerns the target Beta-2 adrenergic receptor (Homo sapiens) (UniProt P07550). As to the kind of experiment: qHTS validation assay of beta-arrestin-biased ligands of beta2-adrenergic receptor (AID 485366). The settings on record: cell-based beta-arrestin recruitment to ADRB2, qHTS; series mostly up to 46.1 µM. A digest of the protocol: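 Compound series up to 46 microM applied to beta2-AR/beta-arrestin Tango cells, 18 hr, 37 degrees C, 5% CO2. Read-out: tTA-driven luciferase luminescence, converted to %Activity; concentration-response curves assigned curve classes.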

The nature of test [5]: Quantitative high throughput screen for delayed death inhibitors of the malarial parasite plastid, 48 hour incubation (AID 488752). Also: nearly all actives have a fitted effect of over 65% in size. The settings on record: Plasmodium falciparum growth; series mostly up to 28.7 µM. Put shortly:
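Cultures: infected erythrocytes at final 2% hematocrit and 0.1% parasitemia in Albumax-supplemented RPMI. Parasites express integrated firefly luciferase. Incubation with compound lasts 48 h before luminescent detection of remaining reporter activity.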

Test [6] concerns the target Thioredoxin reductase 1, cytoplasmic (Rattus norvegicus) (UniProt O89049). Description: qHTS Assay for Substrates of Mammalian Selenoprotein Thioredoxin Reductase 1 (TrxR1) (AID 488772).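 Also: a drop in NADPH fluorescence below the no-compound background marks a TrxR1 substrate.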 The settings on record: purified TrxR1, NADPH consumption substrate assay; series mostly up to 57.1 µM. Put shortly:
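In this dual-purpose format, potential substrates are identified from the first fluorescence read after selenite addition, not from the 8-minute delta. Rat enzyme is preincubated with NADPH and then with compound at ~22 deg C.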

Test [7] has the same target. Description: qHTS Assay for Inhibitors of Mammalian Selenoprotein Thioredoxin Reductase 1 (TrxR1) (AID 488773).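 Also: drop in NADPH fluorescence over an 8 min run after selenite addition; nearly all actives have a fitted effect of over 40% in size.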 The settings on record: purified TrxR1 enzyme activity; series mostly up to 57.1 µM. Put shortly:
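Inhibition is scored from the loss of NADPH fluorescence between first and last reads of an 8-min kinetic run. Selenite (400 uM) was the substrate, added after 15 min compound preincubation at room temperature.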

For test [8], the target named is Flap endonuclease 1 (Homo sapiens) (UniProt P39748). As to the kind of experiment: qHTS Validation Assay for the Inhibitors of Human Flap endonuclease 1 (FEN1) (AID 488816). The following applies: FEN1 nuclease activity, fluorogenic DNA substrate; series mostly up to 57.1 µM. Put shortly:
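Enzyme reagent 10 nM; cpds pinned; 15 min RT preinc.; substrate 50 nM final; reads t=0 and 15 min; no-enzyme buffer wells as neg. control; normalized data, 4-parameter Hill fit.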

Test [9] deals with M-phase phosphoprotein 8 (Homo sapiens) (UniProt Q99549). Description: qHTS Validation Assay for Inhibitors for MPP8 Chromodomain Interactions with Methylated Histone Tails (AID 488949).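 Also: 50 nM MPP8 with 50 nM peptide preformed then compounds added for 30 min; AlphaScreen signal from MPP8 chromodomain bound to biotinylated H3K9me3 peptide; top concentration of the series differs between compounds; nearly all actives have a fitted effect of over 55% in size.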 The following applies: AlphaScreen MPP8 binding to H3K9me3 peptide; series mostly up to 57.1 µM. A digest of the protocol: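 50 nM MPP8 + 50 nM b-H3K9me3 peptide, PBS pH 7.4/0.01% Tween-20, 30 min RT; + cpd 30 min RT; + AlphaScreen donor/Ni-chelate acceptor beads 10 ug/mL final, 30 min dark; luminescence read.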
Sequence of M-phase phosphoprotein 8 (Homo sapiens) (Q99549 whole entry, looked up): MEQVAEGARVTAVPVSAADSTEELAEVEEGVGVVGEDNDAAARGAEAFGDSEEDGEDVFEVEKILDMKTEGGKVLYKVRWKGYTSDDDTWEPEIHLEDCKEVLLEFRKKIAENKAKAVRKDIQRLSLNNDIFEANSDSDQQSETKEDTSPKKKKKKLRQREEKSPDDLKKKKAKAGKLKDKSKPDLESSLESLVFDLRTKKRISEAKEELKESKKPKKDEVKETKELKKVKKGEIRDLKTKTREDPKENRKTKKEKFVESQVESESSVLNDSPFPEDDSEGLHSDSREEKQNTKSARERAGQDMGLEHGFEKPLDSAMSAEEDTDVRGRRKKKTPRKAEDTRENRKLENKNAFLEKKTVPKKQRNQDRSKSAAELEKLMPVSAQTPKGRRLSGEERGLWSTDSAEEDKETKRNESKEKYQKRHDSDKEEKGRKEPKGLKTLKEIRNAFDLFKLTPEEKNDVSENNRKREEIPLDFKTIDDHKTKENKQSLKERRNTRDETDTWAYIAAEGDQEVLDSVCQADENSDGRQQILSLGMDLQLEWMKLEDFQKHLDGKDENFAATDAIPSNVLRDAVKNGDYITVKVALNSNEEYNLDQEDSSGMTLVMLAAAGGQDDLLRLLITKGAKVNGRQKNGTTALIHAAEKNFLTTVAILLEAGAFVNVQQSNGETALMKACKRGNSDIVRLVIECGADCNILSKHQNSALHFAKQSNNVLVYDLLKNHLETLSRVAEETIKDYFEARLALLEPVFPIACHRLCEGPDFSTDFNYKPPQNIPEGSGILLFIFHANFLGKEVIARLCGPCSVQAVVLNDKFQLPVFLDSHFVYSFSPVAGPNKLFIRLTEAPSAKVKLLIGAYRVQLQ

The target of test [10] is Chromobox protein homolog 1 (Homo sapiens) (UniProt P83916). As to the kind of experiment: qHTS Validation Assay for Inhibitors of HP1-beta Chromodomain Interactions with Methylated Histone Tails (AID 488953).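 Also: loss of AlphaScreen luminescence from HP1-beta binding biotinylated H3K9me3 peptide; nearly all actives have a fitted effect of over 50% in size.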 The following applies: HP1-beta chromodomain / methylated histone peptide binding assay; series mostly up to 114 µM. A digest of the protocol: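 Compounds pinned into a preassembled complex of HP1-beta and trimethyl-K9 histone H3(1-18) biotin peptide (50 nM each; PBS pH 7.4, 0.01% Tween-20). After 30 min, bead-based AlphaScreen detection followed.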
Sequence of Chromobox protein homolog 1 (Homo sapiens) (P83916 whole entry, looked up): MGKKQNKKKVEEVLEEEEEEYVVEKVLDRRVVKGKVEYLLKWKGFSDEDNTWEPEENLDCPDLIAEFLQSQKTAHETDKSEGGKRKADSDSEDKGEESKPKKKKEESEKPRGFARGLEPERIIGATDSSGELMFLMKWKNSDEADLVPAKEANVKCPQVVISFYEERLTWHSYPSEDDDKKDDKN

For test [11], the target named is Methanococcus maripaludis chaperonin (MmCpn) (UniProt Q6LX38). As to the kind of experiment: High-Throughput Screening for Modulators of Cytosolic Chaperonin Activity: MmCpn Primary Screen (AID 488978).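 Also: 50 nM MmCpn enzyme hydrolysing 30 µM ATP at 37 °C.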 The settings on record: Purified MmCpn ATPase activity, ADP HTRF detection, 10 min; series mostly up to 76.9 µM. A digest of the protocol:
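Steps: chaperonin 50 nM final; add compound, 5 min RT; start with ATP, 30 uM final; hold 10 min at 37C; add ADP Transcreener HTRF reagent, 5 min; read ex 320, em 590 and 665 nm.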
(In general: Time-resolved FRET reads energy transfer from a long-lived donor to a nearby acceptor.)

For test [12], the target named is Transient receptor potential cation channel subfamily V member 1 (Homo sapiens) (UniProt Q8NER1). As to the kind of experiment: HTS Assay for Compounds that Act as Enhancers of the Vanilloid Receptor 1 (AID 488979). The following applies: TRPV1-expressing cells, enhancer of channel activity, stimulated with capsaicin at EC20; series mostly up to 41.7 µM. Put shortly:
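TRPV1 cells loaded with Fluo-8 calcium dye; compound added and Ca2+ signal (ex 480/em 520 nm) followed 3 min, then capsaicin at EC20 added and read 2 more min to detect enhancement.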

Test [13] concerns the target Thyrotropin receptor (Homo sapiens) (UniProt P16473). As to the kind of experiment: qHTS Assay for Antagonists of the Thyroid Stimulating Hormone Receptor (AID 488980). The settings on record: TSHR-expressing cells, cAMP antagonist read-out; series mostly up to 57.5 µM. A digest of the protocol:
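Readout is cAMP by HTRF competition between cellular cAMP and cAMP-d2 for a cryptate-labelled antibody. Antagonism was assessed in TSHR-transfected HEK293 cells stimulated with 4 nM TSH (EC80, final) in the presence of RO 20-1724.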

Test [14] concerns the target D(1A) dopamine receptor (Homo sapiens) (UniProt P21728). As to the kind of experiment: HTS Assay for Allosteric Agonists of the Human D1 Dopamine Receptor: Primary Screen for Agonists (AID 488981). The settings on record: Inducible HEK293 T-REx D1 cells, calcium-flux fluorescence, 180 s kinetic; series mostly up to 41.8 µM. A digest of the protocol:
(§1)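 Tetracycline-induced HEK293 Trex D1 cells with forced coupling to calcium, loaded with no-wash calcium dye; kinetic fluorescence read 180 s after compound addition for agonism, then a further 180 s after an EC20 dopamine challenge for potentiation.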

For test [15] the target is unchanged. As to the kind of experiment: HTS Assay for Allosteric Agonists of the Human D1 Dopamine Receptor: Primary Screen for Potentiators (AID 488982). The settings on record: HEK293 T-REx D1 inducible cells, calcium flux, kinetic fluorescence; series mostly up to 8.37 µM. Put shortly: as §1
The target is the same in test [16]. Description: HTS Assay for Allosteric Agonists of the Human D1 Dopamine Receptor: Primary Screen for Antagonists (AID 488983).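 Also: calcium flux response to an EC80 dopamine challenge measured with no-wash dye; nearly all actives have a fitted effect of over 65% in size.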 The settings on record: D1 receptor cell assay, antagonist mode, qHTS titration; series mostly up to 41.8 µM. A digest of the protocol: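 In this primary screen, compounds are applied to calcium-dye-loaded HEK293 T-REx cells with force-coupled D1 expression induced overnight at 30 C. An EC80 of dopamine follows the 180 s compound phase, and calcium is monitored for a further 180 s.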

Records with an inconclusive call do not appear. Where a call stands in place of a potency, no number is given. Activity calls are given as the source filed them. Unless noted, calls follow the shape of the dose curve; as a rule, active = well fitted curve in the direction sought with a large enough effect; inconclusive = small, poorly fitted or top-dose-only effect, or another doubt; inactive = no such curve, though single readings can be large; an effect the other way counts as inactive or inconclusive.

Sequence of D(1A) dopamine receptor (Homo sapiens) (P21728 whole entry, looked up): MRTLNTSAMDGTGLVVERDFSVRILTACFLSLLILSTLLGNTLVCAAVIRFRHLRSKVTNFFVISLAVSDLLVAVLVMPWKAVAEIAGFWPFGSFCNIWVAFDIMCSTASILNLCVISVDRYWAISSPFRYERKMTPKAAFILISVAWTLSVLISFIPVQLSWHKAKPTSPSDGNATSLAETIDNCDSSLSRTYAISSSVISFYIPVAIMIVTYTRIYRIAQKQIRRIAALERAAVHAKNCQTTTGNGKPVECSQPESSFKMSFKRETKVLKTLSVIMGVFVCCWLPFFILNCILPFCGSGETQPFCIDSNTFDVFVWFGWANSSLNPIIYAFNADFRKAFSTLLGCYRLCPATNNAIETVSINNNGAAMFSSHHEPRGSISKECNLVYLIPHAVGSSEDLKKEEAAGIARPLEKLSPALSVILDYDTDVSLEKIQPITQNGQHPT
Sequence of Thioredoxin reductase 1, cytoplasmic (Rattus norvegicus) (O89049 whole entry, looked up): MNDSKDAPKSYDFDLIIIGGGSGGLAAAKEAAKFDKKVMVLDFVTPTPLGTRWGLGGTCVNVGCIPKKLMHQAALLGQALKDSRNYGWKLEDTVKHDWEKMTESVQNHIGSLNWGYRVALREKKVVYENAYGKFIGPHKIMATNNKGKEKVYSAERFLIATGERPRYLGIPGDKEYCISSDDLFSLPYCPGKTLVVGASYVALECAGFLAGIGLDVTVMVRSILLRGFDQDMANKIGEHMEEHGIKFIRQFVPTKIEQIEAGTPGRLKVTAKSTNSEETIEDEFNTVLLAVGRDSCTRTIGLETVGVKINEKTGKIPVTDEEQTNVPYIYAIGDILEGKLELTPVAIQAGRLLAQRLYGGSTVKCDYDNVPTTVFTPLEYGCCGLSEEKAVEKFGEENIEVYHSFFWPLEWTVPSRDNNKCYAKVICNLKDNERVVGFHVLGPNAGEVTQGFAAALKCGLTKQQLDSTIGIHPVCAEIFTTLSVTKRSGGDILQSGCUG
Sequence of Beta-2 adrenergic receptor (Homo sapiens) (P07550 whole entry, looked up): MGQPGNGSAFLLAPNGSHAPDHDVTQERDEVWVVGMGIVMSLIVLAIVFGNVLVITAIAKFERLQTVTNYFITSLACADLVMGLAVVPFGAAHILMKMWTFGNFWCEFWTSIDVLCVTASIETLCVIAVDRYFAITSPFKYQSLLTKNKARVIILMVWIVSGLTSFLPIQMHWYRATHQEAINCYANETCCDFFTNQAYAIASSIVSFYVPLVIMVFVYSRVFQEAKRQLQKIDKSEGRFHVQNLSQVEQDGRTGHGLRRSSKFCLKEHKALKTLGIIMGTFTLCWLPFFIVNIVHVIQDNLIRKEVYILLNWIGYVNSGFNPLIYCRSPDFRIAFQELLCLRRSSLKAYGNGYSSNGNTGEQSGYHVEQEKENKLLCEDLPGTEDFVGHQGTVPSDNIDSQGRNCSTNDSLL
Sequence of Tumor susceptibility gene 101 protein (Homo sapiens) (Q99816 whole entry, looked up, the tested form may be a part): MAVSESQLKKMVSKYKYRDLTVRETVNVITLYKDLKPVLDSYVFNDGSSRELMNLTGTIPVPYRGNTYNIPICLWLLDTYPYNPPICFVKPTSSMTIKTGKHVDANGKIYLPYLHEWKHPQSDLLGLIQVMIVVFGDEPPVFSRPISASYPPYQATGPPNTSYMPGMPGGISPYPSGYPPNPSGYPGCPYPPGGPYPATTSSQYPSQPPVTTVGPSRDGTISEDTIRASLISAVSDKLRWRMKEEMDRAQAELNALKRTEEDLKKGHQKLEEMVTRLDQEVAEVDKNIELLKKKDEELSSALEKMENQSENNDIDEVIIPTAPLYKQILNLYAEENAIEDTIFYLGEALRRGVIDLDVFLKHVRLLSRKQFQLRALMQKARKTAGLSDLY
Sequence of Flap endonuclease 1 (Homo sapiens) (P39748 whole entry, looked up): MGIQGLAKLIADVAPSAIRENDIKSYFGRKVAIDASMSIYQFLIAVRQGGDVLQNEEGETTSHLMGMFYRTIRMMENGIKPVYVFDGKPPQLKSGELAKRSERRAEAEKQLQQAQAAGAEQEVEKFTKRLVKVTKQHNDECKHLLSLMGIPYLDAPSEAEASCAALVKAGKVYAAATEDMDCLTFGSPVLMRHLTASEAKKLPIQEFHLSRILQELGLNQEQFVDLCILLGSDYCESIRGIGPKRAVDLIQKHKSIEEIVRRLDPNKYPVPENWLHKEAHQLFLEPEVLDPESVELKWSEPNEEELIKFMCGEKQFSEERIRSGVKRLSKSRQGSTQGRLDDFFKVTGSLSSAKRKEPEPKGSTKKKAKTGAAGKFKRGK
Sequence of Thyrotropin receptor (Homo sapiens) (P16473 whole entry, looked up): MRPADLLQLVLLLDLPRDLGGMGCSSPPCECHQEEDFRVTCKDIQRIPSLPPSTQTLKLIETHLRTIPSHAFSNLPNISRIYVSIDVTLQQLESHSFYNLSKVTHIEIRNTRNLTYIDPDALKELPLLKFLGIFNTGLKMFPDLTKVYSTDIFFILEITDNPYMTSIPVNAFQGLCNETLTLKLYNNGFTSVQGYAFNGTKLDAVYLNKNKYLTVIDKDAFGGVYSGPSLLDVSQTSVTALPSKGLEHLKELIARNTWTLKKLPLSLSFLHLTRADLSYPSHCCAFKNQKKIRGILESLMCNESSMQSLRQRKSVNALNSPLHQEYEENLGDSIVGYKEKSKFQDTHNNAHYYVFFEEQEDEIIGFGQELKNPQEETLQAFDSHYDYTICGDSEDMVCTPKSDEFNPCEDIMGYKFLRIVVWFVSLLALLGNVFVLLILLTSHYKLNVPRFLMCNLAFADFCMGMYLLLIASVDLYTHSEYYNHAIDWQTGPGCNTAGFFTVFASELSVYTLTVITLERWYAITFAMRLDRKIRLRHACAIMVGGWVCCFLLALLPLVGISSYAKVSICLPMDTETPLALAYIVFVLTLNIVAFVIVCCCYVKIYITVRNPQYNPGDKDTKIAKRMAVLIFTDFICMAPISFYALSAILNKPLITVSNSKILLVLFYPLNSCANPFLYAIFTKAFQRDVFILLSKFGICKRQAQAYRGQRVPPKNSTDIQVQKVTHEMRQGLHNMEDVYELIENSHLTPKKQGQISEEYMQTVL
Sequence of Methanococcus maripaludis chaperonin (MmCpn) (Q6LX38 1-543): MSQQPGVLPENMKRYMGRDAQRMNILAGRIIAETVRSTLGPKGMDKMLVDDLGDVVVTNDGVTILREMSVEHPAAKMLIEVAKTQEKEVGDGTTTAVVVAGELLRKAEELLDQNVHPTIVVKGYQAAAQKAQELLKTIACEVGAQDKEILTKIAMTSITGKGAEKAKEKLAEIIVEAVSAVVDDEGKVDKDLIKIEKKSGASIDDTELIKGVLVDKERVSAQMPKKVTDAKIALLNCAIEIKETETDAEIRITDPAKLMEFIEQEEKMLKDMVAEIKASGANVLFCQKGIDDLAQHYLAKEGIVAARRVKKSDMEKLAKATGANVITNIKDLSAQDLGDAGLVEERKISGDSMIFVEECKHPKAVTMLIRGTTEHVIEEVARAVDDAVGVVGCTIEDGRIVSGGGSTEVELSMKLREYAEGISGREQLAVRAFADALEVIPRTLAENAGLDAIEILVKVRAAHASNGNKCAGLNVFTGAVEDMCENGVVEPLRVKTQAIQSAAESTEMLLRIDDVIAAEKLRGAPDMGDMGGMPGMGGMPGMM

On to `COc1cc(N)c(Cl)cc1C(=O)NC1CCN(Cc2ccccc2)CC1`, for which, in test [1], the Potency result is “inactive”.
Take `CC(C)=CCOc1ccc(/C=C/C(=O)c2ccc(OCC=C(C)C)cc2OCC(=O)O)cc1`: the Potency result in test [1] is “inactive”.
On the same count and under the same terms, the entry for `CCCc1ncc(C[n+]2ccccc2C)c(N)n1` is “inactive”.
As to `CCCCCCCCOc1ccc(C(=O)c2ccccc2)c(O)c1`, in test [1], the Potency result was “inactive”.
For `COc1ccccc1N1CCN(CCCCNC(=O)c2ccc(-c3ccc(C(C)=O)cc3)cc2)CC1`, in test [1], the Potency result is “inactive”.
Consider `OC[C@H]1O[C@@H]2O[C@H]3[C@H](O)[C@@H](O)[C@@H](O[C@H]4[C@H](O)[C@@H](O)[C@@H](O[C@H]5[C@H](O)[C@@H](O)[C@@H](O[C@H]6[C@H](O)[C@@H](O)[C@@H](O[C@H]7[C@H](O)[C@@H](O)[C@@H](O[C@H]8[C@H](O)[C@@H](O)[C@@H](O[C@H]1[C@H](O)[C@H]2O)O[C@@H]8CO)O[C@@H]7CO)O[C@@H]6CO)O[C@@H]5CO)O[C@@H]4CO)O[C@@H]3CO`, for which the Potency result in test [1] was “inactive”.
Regarding `FC1(F)C(F)(F)C(F)(F)C2(F)C(F)(F)C(F)(F)C(F)(F)C(F)(F)C2(F)C1(F)F` (configuration not stated), the Potency entry in [1] was “inactive”.
Consider `COc1ccc(C(=O)c2ccccc2O)c(O)c1`, for which the Potency entry in test [1] was “inactive”.
For `CCc1ccc(C(=O)C(C)CN2CCCCC2)cc1` (configuration not stated), the Potency entry in test [1] was “inactive”.
For `CC1CCc2c(N3CCC(O)CC3)c(F)cc3c(=O)c(C(=O)O)cn1c23` (configuration not stated), the Potency entry in [1] was “inactive”.
Same read-out and setting: the entry for `Cl/C(=C\n1cncn1)c1ccc(Cl)cc1Cl` is “inactive”.
Regarding `NC(N)=NCc1cccc(I)c1`, the compound was classed as inactive in [2], in test [3], in test [4], in test [5], in test [6] and in [7]. Further, the compound was called inactive in test [8], in test [10], in test [11], in test [12], in [13] and in [14]. Moreover, the outcome in test [15] and in test [16] was inactive. Also, the Potency entry in test [9] and in [1] was “inactive” each time.
